# The source made the active and inactive calls. How the calls were made is not given here.
# Molecular target: Botulinum neurotoxin type A (Clostridium botulinum) (UniProt P0DPI0)
# Test: BoNT/A light chain protease inhibitors, biochemical, multiplex microsphere flow cytometry, validation set (AID 588460)
# Details: at 10 µM, hits give high values
# Botulinum neurotoxin type A (Clostridium botulinum), sequence (P0DPI0 whole entry, looked up): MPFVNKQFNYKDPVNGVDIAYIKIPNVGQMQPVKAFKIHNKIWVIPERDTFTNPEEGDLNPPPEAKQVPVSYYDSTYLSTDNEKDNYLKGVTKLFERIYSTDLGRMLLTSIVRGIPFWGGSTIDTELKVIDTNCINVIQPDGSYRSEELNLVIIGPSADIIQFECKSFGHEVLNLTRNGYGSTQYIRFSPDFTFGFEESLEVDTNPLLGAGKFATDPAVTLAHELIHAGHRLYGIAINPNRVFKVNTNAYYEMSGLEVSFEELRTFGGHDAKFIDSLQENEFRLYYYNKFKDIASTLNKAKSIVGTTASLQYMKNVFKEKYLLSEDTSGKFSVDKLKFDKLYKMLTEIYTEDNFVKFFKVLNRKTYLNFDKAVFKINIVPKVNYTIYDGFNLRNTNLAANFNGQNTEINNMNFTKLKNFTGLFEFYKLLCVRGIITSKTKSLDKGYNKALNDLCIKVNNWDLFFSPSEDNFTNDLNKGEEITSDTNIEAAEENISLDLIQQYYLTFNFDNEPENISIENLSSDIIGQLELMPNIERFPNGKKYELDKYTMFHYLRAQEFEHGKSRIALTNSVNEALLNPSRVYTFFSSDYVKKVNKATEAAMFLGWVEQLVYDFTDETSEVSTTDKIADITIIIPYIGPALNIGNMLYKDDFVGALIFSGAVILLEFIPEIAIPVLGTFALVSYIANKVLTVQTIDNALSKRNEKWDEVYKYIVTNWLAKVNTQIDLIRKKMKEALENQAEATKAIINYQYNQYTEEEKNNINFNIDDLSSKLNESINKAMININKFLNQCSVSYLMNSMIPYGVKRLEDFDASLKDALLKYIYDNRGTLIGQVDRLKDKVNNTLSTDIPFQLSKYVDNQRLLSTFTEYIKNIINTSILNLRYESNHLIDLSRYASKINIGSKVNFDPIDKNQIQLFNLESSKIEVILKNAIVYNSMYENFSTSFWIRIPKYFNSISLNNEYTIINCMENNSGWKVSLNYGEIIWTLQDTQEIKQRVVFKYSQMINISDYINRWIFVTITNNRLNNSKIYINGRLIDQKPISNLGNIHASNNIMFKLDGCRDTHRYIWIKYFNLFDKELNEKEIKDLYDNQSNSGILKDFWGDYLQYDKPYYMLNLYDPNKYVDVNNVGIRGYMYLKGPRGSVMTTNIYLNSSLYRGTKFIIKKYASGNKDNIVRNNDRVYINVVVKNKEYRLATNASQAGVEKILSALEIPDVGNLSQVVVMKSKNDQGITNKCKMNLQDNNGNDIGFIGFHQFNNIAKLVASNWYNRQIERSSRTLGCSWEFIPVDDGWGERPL
row,Compound,inhibition
1,CCC(COC(=O)c1cc(OC)c(OC)c(OC)c1)(c1ccccc1)N(C)C (centres undefined),-2.8% (inactive)
2,Nc1ccc([As](=O)(O)O)cc1,-1.7% (inactive)
3,c1cc(-c2ccncc2)ccn1,-1.9% (inactive)
4,CN1CCN2c3ccccc3Cc3ccccc3C2C1 (centres undefined),0.5% (inactive)
5,CCCC(C)(COC(N)=O)COC(=O)NC(C)C (centres undefined),1.4% (inactive)
6,c1cnc2c(c1)ccc1ncccc12,-0.7% (inactive)
7,NCCc1ccc(O)cc1,0.3% (inactive)
8,Cc1cc(NS(=O)(=O)c2ccc(N)cc2)no1,0.1% (inactive)
9,C[C@]12CC[C@@H]3c4ccc(O)c(O)c4CC[C@H]3[C@@H]1CC[C@@H]2O,-0.1% (inactive)
10,NC(N)=NC(N)=NCCc1ccccc1,-0.8% (inactive)
11,CC(CCc1ccccc1)NC(C)C(O)c1ccc(O)cc1 (centres undefined),-0.8% (inactive)
12,Clc1ccc(COC(Cn2ccnc2)c2ccc(Cl)cc2Cl)c(Cl)c1 (centres undefined),-0.5% (inactive)
13,CC12CN3CC(c4ccccc4)(CN(C1)C31CCCCC1)C2=O,-0.1% (inactive)
14,c1ccc2c(c1)OCC(C1=NCCN1)O2 (centres undefined),0.1% (inactive)
15,COc1cc(/C=C2\C(=O)NC(=O)N(c3ccccc3)C2=O)c([N+](=O)[O-])cc1OC,-1.1% (inactive)
16,CCC1(c2ccccc2)C(=O)NCNC1=O,-0.9% (inactive)
17,CC12CCC3C(CC=C4CC5(CCC43C)OCCO5)C1CCC2=O (centres undefined),-0.8% (inactive)
18,CNC[C@H](O)c1cccc(O)c1,2.2% (inactive)
19,COc1ccc2c3c([nH]c2c1)C(C)=NCC3,-5.4% (inactive)

# Source: PubChem BioAssay
